Records with an inconclusive call do not appear. Active and inactive are the calls of the source. Unless noted, calls follow the shape of the dose curve; as a rule, active = well fitted curve in the direction sought with a large enough effect in the repeat runs; inconclusive = weak or mixed curves; inactive = no such curve, though single readings can be large; an effect the other way counts as inactive or inconclusive.
Assays:
[1] = qHTS assay for small molecules that induce genotoxicity in human embryonic kidney cells expressing luciferase-tagged ATAD5 (AID 651632); also: nearly all actives have a fitted effect of over 15% in size
How it was run: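 Luminescent reporter readout, HEK293T ATAD5-luc line: 16 hr drug exposure (37C, 5% CO2) followed by Amplite, 30 min RT.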

[2] = qHTS assay for small molecule agonists of the p53 signaling pathway - cell viability (AID 651633; calls by dose curve;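 also: p53RE-bla HCT reporter cells with a stable beta-lactamase p53 reporter; series mostly up to about 83 µM; nearly all actives have a fitted effect of over 30% in size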)
How it was run: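 p53RE-bla cells, seeded at 4,000 per well and rested 5 h at 37 C/5% CO2, received compounds in DMSO for 16 h at 37 C. CellTiter-Glo was then added, and luminescence was read after 30 min at room temperature to gauge cytotoxicity.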

[3] = qHTS assay for small molecules that induce genotoxicity in human embryonic kidney cells expressing luciferase-tagged ATAD5 - cell viability (AID 651634; calls by dose curve; also: nearly all actives have a fitted effect of over 25% in size)
How it was run: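 Viability read: CellTiter-Fluor fluorescence, 30 min at 37C. Cells: HEK293T, luciferase-tagged ATAD5. Exposure: 15.5 hr, 37C, 5% CO2, compound or DMSO vehicle.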

[4] = qHTS assay for small molecule disruptors of the mitochondrial membrane potential - cell viability (AID 720634; calls by dose curve;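 also: human HepG2 liver cancer cells; series mostly up to about 83 µM; nearly all actives have a fitted effect of over 20% in size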)
How it was run: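 HepG2, 1 hr compound, 37 C. ATP luminescence via CellTiter-Glo, 30 min RT, same well as m-MPI.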

[5] = qHTS assay for small molecule disruptors of the mitochondrial membrane potential (AID 720635)
How it was run: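 HepG2 cells (2,000/well) attached overnight at 37C, then took compound for 1 hr at 37C, 5% CO2. Mito-MPS dye was added for 30 min; fluorescence was read at 490/535 nm (monomers) and 540/590 nm (aggregates).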

[6] = qHTS assay to test for compound auto fluorescence at 590 nm (red) in HepG2 cells (AID 720674)
How it was run: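 Intrinsic compound fluorescence in the red window (Ex/Em 540/590 nm) is measured in attached HepG2 cells exposed for 1 hr, DMSO vehicle as baseline, benchmarked to Rose Bengal sodium.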

[7] = qHTS assay to test for compound auto fluorescence at 535 nm (green) in HepG2 cells (AID 720675)
[8] = qHTS assay to test for compound auto fluorescence at 460 nm (blue) in HEK293 cells (AID 720678)
How it was run: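 HEK293 cells (2,000/well, medium with 10% dialyzed FBS) attached 4-5 hr, then exposed to compound overnight at 37C, 5% CO2. Blue fluorescence read at 405/460 nm, with triamterene as reference fluorophore.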

[9] = qHTS assay to test for compound auto fluorescence at 590 nm (red) in HEK293 cells (AID 720679)
How it was run: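 HEK293 cells (2,000/well, 10% dialyzed FBS) attached 4-5 hr, then dosed with compound or DMSO and incubated overnight at 37C, 5% CO2. Red fluorescence read at 540/590 nm, Rose Bengal sodium as reference fluorophore.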

[10] = qHTS assay to test for compound auto fluorescence at 535 nm (green) in HEK293 cells (AID 720680)
[11] = qHTS assay to test for compound auto fluorescence at 460 nm (blue) in HEK293 cell free culture (AID 720681)
How it was run: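 Test compounds were pinned into cell-free culture medium (DMEM with 10% FBS) and fluorescence was read directly at Ex/Em 405/460 nm. Signals were expressed as fluorescence equivalents of triamterene, with DMSO vehicle as control.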

[12] = qHTS assay to test for compound auto fluorescence at 535 nm (green) in HEK293 cell free culture (AID 720682)
How it was run: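 Intrinsic compound fluorescence is measured in culture medium containing 10% FBS, with excitation at 485 nm and detection at 535 nm, referenced to fluorescein.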

[13] = qHTS assay to test for compound auto fluorescence at 590 nm (red) in HEK293 cell free culture (AID 720683)
How it was run: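 Tox21 10K library compounds were pinned into cell-free DMEM with 10% FBS and fluorescence was read at excitation 540 nm. Activity is expressed as Rose Bengal sodium equivalency.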

[14] = qHTS assay to test for compound auto fluorescence at 590 nm (red) in HepG2 cell free culture (AID 720684)
How it was run: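 Red fluorescence (540 nm excitation, 590 nm emission) was measured after compound transfer into cell-free MEM supplemented with 10% FBS. Values are equivalencies against Rose Bengal sodium.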

[15] = qHTS assay to test for compound auto fluorescence at 460 nm (blue) in HepG2 cell free culture (AID 720685)
How it was run: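 Compound (23 nL) or DMSO pinned into cell-free MEM with 10% FBS; blue fluorescence read at 405/460 nm excitation/emission, expressed as auto-fluorescence equivalency to triamterene.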

[16] = qHTS assay to test for compound auto fluorescence at 535 nm (green) in HepG2 cell free culture (AID 720686)
[17] = molecular target: Glucocorticoid receptor (Homo sapiens) (UniProt P04150); test: qHTS assay to identify small molecule agonists of the glucocorticoid receptor (GR) signaling pathway (AID 720691; active = well fitted activation curve with a large enough effect in the signal ratio in the repeat runs, not every such curve was filed as active; the % refers to the signal ratio)
Glucocorticoid receptor (Homo sapiens), sequence (P04150 whole entry, looked up): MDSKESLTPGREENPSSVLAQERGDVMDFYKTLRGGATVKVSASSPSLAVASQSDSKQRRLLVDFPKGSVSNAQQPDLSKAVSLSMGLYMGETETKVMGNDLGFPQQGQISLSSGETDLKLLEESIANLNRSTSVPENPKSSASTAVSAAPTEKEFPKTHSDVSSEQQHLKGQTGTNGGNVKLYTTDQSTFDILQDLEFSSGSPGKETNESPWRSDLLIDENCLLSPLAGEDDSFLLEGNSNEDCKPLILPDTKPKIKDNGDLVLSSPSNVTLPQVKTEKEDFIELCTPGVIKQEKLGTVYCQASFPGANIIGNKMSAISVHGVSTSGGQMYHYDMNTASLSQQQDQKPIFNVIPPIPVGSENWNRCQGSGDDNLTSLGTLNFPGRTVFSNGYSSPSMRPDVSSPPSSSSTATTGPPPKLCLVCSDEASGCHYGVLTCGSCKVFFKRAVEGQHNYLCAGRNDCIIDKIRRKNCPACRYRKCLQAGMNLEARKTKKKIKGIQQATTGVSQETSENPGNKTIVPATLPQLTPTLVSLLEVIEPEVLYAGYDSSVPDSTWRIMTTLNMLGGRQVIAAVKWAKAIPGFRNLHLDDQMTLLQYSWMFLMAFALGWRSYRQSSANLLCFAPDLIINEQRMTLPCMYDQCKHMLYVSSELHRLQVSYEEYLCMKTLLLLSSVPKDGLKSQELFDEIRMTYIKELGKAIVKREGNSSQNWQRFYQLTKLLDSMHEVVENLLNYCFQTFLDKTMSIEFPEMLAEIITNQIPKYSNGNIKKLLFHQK
How it was run: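 qHTS in GR-bla HeLa cells: 4 h settling at 37 C/5% CO2, 18 h compound incubation at 37 C, 2 h LiveBLAzer B/G FRET substrate at room temperature, fluorescence intensity measured.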

[18] = qHTS assay to test for compound auto fluorescence at 460 nm (blue) in HepG2 cells (AID 720687)
How it was run: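 Cells (2,000/well in MEM with 10% FBS) attached overnight at 37 C, then were exposed to compound or DMSO for 1 hr at 37 C, 5% CO2. Fluorescence read at Ex/Em 405/460 nm, expressed as triamterene-equivalent signal.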

[19] = molecular target: Glucocorticoid receptor (Homo sapiens) (UniProt P04150); test: qHTS assay to identify small molecule antagonists of the glucocorticoid receptor (GR) signaling pathway (AID 720692; active = well fitted inhibition curve with a large enough effect in the signal ratio in the repeat runs, not every such curve was filed as active; the % refers to the signal ratio)
How it was run: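 Inhibition of glucocorticoid signalling is measured in HeLa cells with a GRE-controlled beta-lactamase reporter; cells are co-treated with compound and 5 nM dexamethasone (final) for 18 h before FRET substrate readout.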
% is scaled to controls: 0 for no effect and ±100 for the full control effect.

OCCCCCCCl
inactive: outcome [1] | outcome [2] | Potency [3] | outcome [4] | Potency [5] | outcome [6] | outcome [7] | outcome [8] | outcome [9] | outcome [10] | outcome [11] | outcome [12] | outcome [13] | outcome [14] | outcome [15] | outcome [16] | Potency [17]

CCC1Nc2cc(Cl)c(S(N)(=O)=O)cc2S(=O)(=O)N1 (centres undefined)
inactive: outcome [1] | outcome [2] | Potency [3] | outcome [4] | outcome [6] | outcome [7] | outcome [8] | outcome [9] | outcome [10] | outcome [11] | outcome [12] | outcome [13] | outcome [14] | outcome [15] | outcome [16] | outcome [18]

O=c1cc(O)c(Cl)c[nH]1
inactive: outcome [1] | outcome [2] | Potency [3] | outcome [4] | Potency [5] | outcome [6] | outcome [7] | outcome [9] | outcome [10] | outcome [11] | outcome [12] | outcome [13] | outcome [14] | outcome [15] | outcome [16] | outcome [18]

C/C=C(\C)C(=O)OCC/C=C\CC
inactive: outcome [1] | outcome [2] | Potency [3] | outcome [4] | outcome [6] | outcome [7] | outcome [8] | outcome [9] | outcome [10] | outcome [11] | outcome [12] | outcome [13] | outcome [14] | outcome [15] | outcome [16] | outcome [18] | Potency [17]

COc1ccc(/C=N/NC(=O)c2ccncc2)cc1OC
inactive: outcome [1] | outcome [2] | Potency [3] | outcome [4] | Potency [5] | outcome [6] | outcome [7] | outcome [8] | outcome [9] | outcome [10] | outcome [11] | outcome [12] | outcome [13] | outcome [15] | outcome [16] | outcome [18] | Potency [17]

C=CCOCC(O)CCl (centres undefined)
inactive: outcome [1] | outcome [2] | Potency [3] | outcome [4] | outcome [6] | outcome [7] | outcome [8] | outcome [9] | outcome [10] | outcome [11] | outcome [12] | outcome [13] | outcome [14] | outcome [15] | outcome [16] | outcome [18] | Potency [17] | outcome [19]

CCc1nccnc1C
inactive: outcome [1] | outcome [2] | Potency [3] | outcome [4] | outcome [6] | outcome [7] | outcome [8] | outcome [9] | outcome [10] | outcome [11] | outcome [12] | outcome [13] | outcome [14] | outcome [16] | outcome [18] | Potency [17] | outcome [19]

CC(=O)OC(C)(C)Cc1ccccc1
inactive: outcome [1] | outcome [2] | Potency [3] | outcome [4] | Potency [5] | outcome [6] | outcome [7] | outcome [8] | outcome [9] | outcome [10] | outcome [11] | outcome [12] | outcome [13] | outcome [14] | outcome [15] | outcome [16] | outcome [18]

CC(C)CCCCCCOC(=O)C1CCCCC1C(=O)OCCCCCCC(C)C (centres undefined)
inactive: outcome [1] | outcome [2] | Potency [3] | outcome [4] | outcome [6] | outcome [7] | outcome [8] | outcome [9] | outcome [10] | outcome [11] | outcome [12] | outcome [13] | outcome [14] | outcome [15] | outcome [16] | outcome [18] | Potency [17]

O=[Si]=O
inactive: outcome [1] | outcome [2] | Potency [3] | outcome [4] | Potency [5] | outcome [6] | outcome [7] | outcome [8] | outcome [9] | outcome [10] | outcome [11] | outcome [12] | outcome [13] | outcome [14] | outcome [15] | outcome [16] | outcome [18] | Potency [17]

Cc1ncc([N+](=O)[O-])n1CC(O)CCl (centres undefined)
inactive: outcome [1] | outcome [2] | Potency [3] | outcome [4] | fluorescence, relative to Rose Bengal [6] -0.0192% [at 18.6 µM] | fluorescence, % of fluorescein control [7] -0.155% [at 18.6 µM] | fluorescence, % of triamterene [8] -0.195% [at 18.6 µM] | fluorescence, % of fluorescent control [9] -0.364% [at 18.6 µM] | fluorescence, % of fluorescein [10] -0.0185% [at 18.6 µM] | fluorescence, % of fluorescent control [11] -0.008% [at 18.6 µM] | activity change [12] 0.017% [at 18.6 µM] | fluorescence, % of fluorescent control [13] -0.0564% [at 18.6 µM] | fluorescence, % of Rose Bengal [14] 0.0054% [at 18.6 µM] | fluorescence, % of fluorescent control [15] -0.0905% [at 18.6 µM] | fluorescence, % of fluorescein control [16] -0.0146% [at 18.6 µM] | fluorescence, % of fluorescent control [18] -0.0428% [at 18.6 µM] | Potency [17]

CCC(C)(CCC(C)C)C(=O)[O-].CCC(C)(CCC(C)C)C(=O)[O-].[Zn+2] (centres undefined)
inactive: outcome [1] | outcome [2] | Potency [3] | outcome [4] | outcome [6] | outcome [7] | outcome [8] | outcome [9] | outcome [10] | outcome [11] | outcome [12] | outcome [13] | outcome [14] | outcome [15] | outcome [16] | outcome [18]

CC(=O)/C=C/c1ccco1
inactive: outcome [1] | outcome [2] | Potency [3] | outcome [4] | Potency [5] | outcome [6] | outcome [7] | outcome [8] | outcome [9] | outcome [10] | outcome [11] | outcome [12] | outcome [13] | outcome [14] | outcome [16] | outcome [18]

C=CCOc1c(Br)cc(C(C)(C)c2cc(Br)c(OCC=C)c(Br)c2)cc1Br
inactive: outcome [1] | outcome [2] | Potency [3] | outcome [4] | Potency [5] | outcome [6] | outcome [7] | outcome [8] | outcome [9] | outcome [10] | outcome [11] | outcome [12] | outcome [13] | outcome [14] | outcome [15] | outcome [16] | outcome [18] | Potency [17]

CCN(CCC#N)c1ccccc1
inactive: outcome [1] | outcome [2] | Potency [3] | outcome [4] | outcome [6] | outcome [7] | outcome [8] | outcome [9] | outcome [10] | outcome [11] | outcome [12] | outcome [13] | outcome [15] | outcome [16] | outcome [18] | Potency [17] | outcome [19]

— PubChem BioAssay (Tox21)
